Source: PubChem BioAssay (NCATS)
Values joined by “and” are separate entries in the source; they are usually repeats but may differ in a detail not shown here. Equal values may be shown once. Inconclusive results are not listed. Active and inactive are the calls of the source. Unless noted, calls come from the whole dose curve; as a rule, active = well fitted curve in the direction sought with a large enough effect; inconclusive = small, poorly fitted or top-dose-only effect, or another doubt; inactive = no such curve, though single readings can be large; an effect the other way counts as inactive or inconclusive.

Experiments:
[1] = qHTS to identify inhibitors of the type 1 interferon - major histocompatibility complex class I in skeletal muscle: primary screen against the NCATS Pharmaceutical Collection (AID 1347407);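 note: luminescence of HiBiT knocked into endogenous HLA-B as interferon-induced MHC class I level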
In short: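 A qHTS format is used: 8-point, 1:5 compound series with 46 uM top final concentration, applied alongside 4 ng/ml IFN-beta to HLA-B*08:01-HiBiT knock-in myoblasts. Luminescence is measured after 24 h treatment.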

[2] = qHTS for inhibitors of adenylyl cyclases using a fission yeast platform: a pilot screen against the NCATS LOPAC library (AID 1347410)
In short: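 Inhibition of GNAS-stimulated AC9 activity in S. pombe was inferred from derepression of a PKA-repressed fbp1-GFP reporter, measured as cytometric fluorescence after 18 h at 30C with compounds at up to 57 µM.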

[3] = molecular target: Protein phosphatase 1D (Homo sapiens) (UniProt O15297); assay: RapidFire Mass Spectrometry qHTS Assay for Modulators of WT P53-Induced Phosphatase 1 (WIP1) (AID 1347424);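 note: amount of dephosphorylated VEPPL-S-QETFS peptide product formed by WIP1; series mostly up to about 63 µM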
In short: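 Mass-spectrometric measurement of dephosphorylated peptide after a 5 min room-temperature reaction of 10 nM WIP1 with 2 uM phosphopeptide, following 1 h compound preincubation in 30 mM MgCl2 buffer.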

[4] = Validation qHTS assay for inhibitors of Activation Induced Cytidine Deaminase (AID): UDG Counterscreen signal (AID 1347427)
In short: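 Fluorescence at 560 nm excitation, 665 nm emission reports UDG signal after 250 mM NaOH (2x) addition and 30 min. Enzymes (AID 1 uM, UDG 2 U/mL, at 4/3x) preincubated 10 min with compound, then 4 h with 4x 250 nM DJC20/DJC23 substrate at room temperature.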

[5] = molecular target: Single-stranded DNA cytosine deaminase (Homo sapiens) (UniProt Q9GZX7); assay: Validation qHTS assay for inhibitors of Activation Induced Cytidine Deaminase (AID): AID signal (AID 1347429)
In short: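 Steps: dispense AID with UDG; pin-transfer compound up to 114 uM final; add DJC20/DJC23 substrate and hold 4 hr at room temperature; add NaOH, hold 30 min; read FRET signal (540/590 nm).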

[6] = Primary qHTS for inhibitors of La Crosse Virus (LACV) - induced cell death in SH-SY5Y cells (AID 1508616);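 note: top concentration of the series differs between compounds; higher means more rescue of cells from virus-induced death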
In short: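 SH-SY5Y, 6000 cells/well; cpd via pin tool in DMSO; LACV 0.01 MOI; 6 d 37C 5% CO2; ATPLite, 5 min RT; luminescence normalized to ±virus DMSO controls.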

[7] = molecular target: Calcium and integrin-binding protein 1 (Homo sapiens) (UniProt Q99828); assay: Primary qHTS for Identification of Calcium Integrin Binding Protein 1 (CIB1) Competitor (AID 1508620);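 note: GST tagged CIB1 binding a fluorescein labelled alphaIIb integrin peptide tracer; top concentration of the series differs between compounds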
In short: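 Fluorescence polarization competition: CIB1-GST (1 uM final) preincubated with compound 15 min at room temperature, then FITC-labeled alphaIIb peptide (100 nM final) added for another 15 min. Polarization read at Ex 480/Em 540.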

[8] = A High-Content qHTS Against Drug Library for the Identification of Small Molecules that Inhibit DYT1 Early Onset Primary Dystonia-Associated Cell Pathology (AID 1645839; calls by dose curve; note: series mostly up to about 46 µM)
In short: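 Induced EGFP-delE TorsinA cells are imaged after 48 h of compound treatment. Punctate fusion-protein distribution gives the %pathology value, while nuclei counts flag toxicity. Wild-type EGFP-hTOR1A cells define the normal pattern.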

[9] = molecular target: Protein phosphatase 1D (Homo sapiens) (UniProt O15297); assay: Rhodamine-PBP qHTS Assay for Modulators of WT P53-Induced Phosphatase 1 (WIP1) (AID 1347425)
In short: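 Steps: enzyme with Rh-PBP sensor and compounds, room-temperature incubation of 1 hr, baseline read, addition of VEPPL-pS-QETFS (10 uM final), kinetic fluorescence reads at 525/598 nm. Activity equals final minus baseline signal.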

[10] = Primary qHTS for small molecule stabilizers of the endoplasmic reticulum resident proteome: Secreted ER Calcium Modulated Protein (SERCaMP) assay (AID 1508630)
In short: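 The SH-SY5Y reporter protocol was run at 3 concentrations up to 38.3 uM (primary) or 11 concentrations (follow-up): 16 h compound, 100 nM thapsigargin for 4 h, then extracellular luciferase luminescence.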

[11] = molecular target: Cytochrome P450 2D6 (Homo sapiens) (UniProt P10635); assay: Cytochrome P450 family 2 subfamily D member 6 (CYP2D6) small molecule antagonists: luciferase biochemical (cell-free) qHTS assay (AID 1645840; active = well fitted curve in the direction sought with a large enough effect in the repeat runs; an effect the other way counts as inactive or inconclusive; note: nearly all actives have a fitted effect of over 55% in size; note: potency is the fitted concentration of half-maximal effect)
In short: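 P450-Glo CYP2D6 system: proluciferin substrate converted by enzyme to luciferin, read by luminescence proportional to activity. Enzyme-substrate mix with compound 10 min at room temperature, then NADPH regeneration 1 h before detection reagent.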

Measured: Potency

Chain of Calcium and integrin-binding protein 1 (Homo sapiens) (Q99828 whole entry, looked up): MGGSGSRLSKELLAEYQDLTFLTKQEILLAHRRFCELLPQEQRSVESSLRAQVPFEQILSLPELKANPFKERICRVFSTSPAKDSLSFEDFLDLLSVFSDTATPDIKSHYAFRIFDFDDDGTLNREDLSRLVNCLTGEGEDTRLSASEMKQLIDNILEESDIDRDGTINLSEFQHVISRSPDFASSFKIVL
Chain of Protein phosphatase 1D (Homo sapiens) (O15297 whole entry, looked up): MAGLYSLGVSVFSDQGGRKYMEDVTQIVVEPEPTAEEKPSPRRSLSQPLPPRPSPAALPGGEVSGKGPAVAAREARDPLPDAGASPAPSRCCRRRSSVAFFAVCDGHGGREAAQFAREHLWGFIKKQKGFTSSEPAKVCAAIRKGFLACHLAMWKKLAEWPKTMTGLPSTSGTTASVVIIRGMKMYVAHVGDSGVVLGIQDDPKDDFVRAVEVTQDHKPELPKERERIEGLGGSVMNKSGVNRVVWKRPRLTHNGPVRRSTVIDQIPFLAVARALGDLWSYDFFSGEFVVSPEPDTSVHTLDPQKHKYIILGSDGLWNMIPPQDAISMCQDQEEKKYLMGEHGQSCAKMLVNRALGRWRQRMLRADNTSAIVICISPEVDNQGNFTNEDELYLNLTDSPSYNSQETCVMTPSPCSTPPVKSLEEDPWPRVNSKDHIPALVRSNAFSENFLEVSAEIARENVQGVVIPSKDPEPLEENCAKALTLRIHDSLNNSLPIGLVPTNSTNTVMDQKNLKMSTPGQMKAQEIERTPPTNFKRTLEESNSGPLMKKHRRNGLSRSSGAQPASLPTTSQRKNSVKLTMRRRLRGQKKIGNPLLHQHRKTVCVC
Chain of Cytochrome P450 2D6 (Homo sapiens) (P10635 whole entry, looked up): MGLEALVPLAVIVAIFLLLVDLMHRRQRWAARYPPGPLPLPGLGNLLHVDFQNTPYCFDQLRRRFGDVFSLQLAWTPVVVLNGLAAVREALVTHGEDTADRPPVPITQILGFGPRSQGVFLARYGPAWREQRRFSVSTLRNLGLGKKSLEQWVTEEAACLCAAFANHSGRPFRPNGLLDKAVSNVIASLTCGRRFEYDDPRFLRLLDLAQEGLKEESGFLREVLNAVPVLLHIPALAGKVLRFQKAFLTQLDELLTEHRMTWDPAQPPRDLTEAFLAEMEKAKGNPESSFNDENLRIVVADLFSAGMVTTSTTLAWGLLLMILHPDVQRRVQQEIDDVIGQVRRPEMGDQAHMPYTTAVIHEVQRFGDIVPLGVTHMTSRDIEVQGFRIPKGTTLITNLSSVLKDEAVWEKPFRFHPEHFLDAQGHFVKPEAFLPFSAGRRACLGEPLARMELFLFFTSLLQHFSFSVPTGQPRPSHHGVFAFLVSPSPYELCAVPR
Chain of Single-stranded DNA cytosine deaminase (Homo sapiens) (Q9GZX7 whole entry, looked up): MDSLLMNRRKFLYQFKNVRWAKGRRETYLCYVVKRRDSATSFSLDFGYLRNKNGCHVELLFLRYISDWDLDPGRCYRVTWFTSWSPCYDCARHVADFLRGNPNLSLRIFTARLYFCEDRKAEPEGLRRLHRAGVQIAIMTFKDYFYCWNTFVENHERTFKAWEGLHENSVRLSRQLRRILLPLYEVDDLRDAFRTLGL

COC(=O)C1=C(C)NC(C)=C(C(=O)OC)C1c1ccccc1[N+](=O)[O-]
not listed: [9] | [10] | [11]
inactive: all other assays above

C[C@H](N)[C@H](O)c1cccc(O)c1
not listed: [2] | [4] | [5]
inactive: all other assays above

CCCCOC(=O)c1ccc(O)cc1
inactive: [1] | [3] | [9] | [6] | [7] | [8]

Cc1ccc2nc(N)[nH]c(=O)c2c1Sc1ccncc1
active: [11] 7.76 µM and 10.7 µM
not listed: [2] | [4] | [5]
inactive: all other assays above

COc1ccc(S(=O)(=O)Nc2nnc(CC(C)C)s2)cc1
not listed: [2] | [4] | [5]
inactive: all other assays above

O=c1cc[nH]c(=O)[nH]1
not listed: [2] | [4] | [5]
inactive: all other assays above

CC(C)(C)NCC(O)COc1ccc(NC(=O)NC2CCCCC2)cc1 (stereo unspecified)
not listed: [2] | [4] | [5]
inactive: all other assays above

CCC(=O)c1ccc(O)cc1
not listed: [2] | [4] | [5] | [10]
inactive: all other assays above

CC(COc1ccccc1)NC(C)C(O)c1ccc(O)cc1 (stereo unspecified)
active: [11] 617 nM
not listed: [2] | [4] | [5]
inactive: all other assays above

CC(C)(C)C(=O)NCCCC(=O)O
not listed: [2] | [4] | [5] | [10]
inactive: all other assays above

NC(=O)N/N=C/c1ccc([N+](=O)[O-])o1
active: [11] 13400 nM
not listed: [2] | [4] | [5]
inactive: all other assays above

Cc1ccc(C(C)C)cc2c(C)ccc1-2
not listed: [2] | [4] | [5]
inactive: all other assays above

Nc1ccc(S(=O)(=O)Nc2nccs2)cc1
not listed: [2] | [4] | [5]
inactive: all other assays above

Cc1cc(CC(=O)O)n(C)c1C(=O)c1ccc(Cl)cc1
not listed: [2] | [4] | [5]
inactive: all other assays above

CN1CCOC(c2ccccc2)c2ccccc2C1 (stereo unspecified)
inactive: [1] | [3] | [9] | [6] | [7] | [8]

COc1cc2[nH]c(=O)[nH]c(=O)c2cc1OC
not listed: [2] | [4] | [5]
inactive: all other assays above

CC1(C)Oc2ccc(C#N)cc2[C@@H](N2CCCC2=O)[C@@H]1O
not listed: [2] | [4] | [5]
inactive: all other assays above

O=C(O)CN1C(=O)c2cccc3cccc(c23)C1=O
not listed: [2] | [4] | [5]
inactive: all other assays above

OCC(CO)N[C@H]1C[C@](O)(CO)[C@@H](O)[C@H](O)[C@H]1O
not listed: [2] | [4] | [5]
inactive: all other assays above

NC(CSCC(=O)O)C(=O)O (stereo unspecified)
not listed: [2] | [4] | [5]
inactive: all other assays above

OCC(O)CN1CCN(c2ccccc2)CC1 (stereo unspecified)
not listed: [2] | [4] | [5] | [10]
inactive: all other assays above

CCN(CC)CCNC(C(=O)OCCC(C)C)c1ccccc1 (stereo unspecified)
active: [11] 776 nM
not listed: [2] | [4] | [5]
inactive: all other assays above

CN(C)CCN(Cc1ccccc1)c1ccccn1
active: [11] 174 nM
not listed: [2] | [4] | [5]
inactive: all other assays above

NC(=O)NC(=O)Cc1ccccc1
not listed: [2] | [4] | [5]
inactive: all other assays above

Nc1nc2c(ncn2CCC(CO)CO)c(=O)[nH]1
not listed: [2] | [4] | [5]
inactive: all other assays above

CCCCC(CC)COC(=O)c1ccccc1O (stereo unspecified)
not listed: [2] | [4] | [5]
inactive: all other assays above

CCCCCCCCCCCCCCCCCCOCC(O)CO (stereo unspecified)
not listed: [2] | [4] | [5] | [10]
inactive: all other assays above

Nc1ccc(S(=O)(=O)NC(=O)c2ccccc2)cc1
not listed: [2] | [4] | [5]
inactive: all other assays above
